Molecules are shown by their SMILES.

What all share (type): functional
The test system of assay [1] is Plasmodium falciparum. Briefly: GSK_TCMDC: Inhibition of Plasmodium falciparum 3D7 in whole red blood cells, using parasite LDH activity as an index of growth. Test compounds present at 2uM.
In assay [2] the test system is Plasmodium falciparum. The assay is described as follows: GSK_TCMDC: Inhibition of Plasmodium falciparum Dd2 in whole red blood cells, using parasite LDH activity as an index of growth. Test compounds present at 2uM.
The test system of a further assay is HepG2. Briefly: GSK_TCMDC: Percent inhibition of human HepG2 cell line. Test compounds present at 10uM.

A word on the Inhibition: it is the drop in the measured response relative to a control, in per cent. Read a high Inhibition as a strong effect. With `Fc1cccc(COc2ccc(Nc3ncnc4ccc(C#C[C@H]5CCCN5)cc34)cc2Cl)c1`, the Inhibition in the assay with Plasmodium falciparum [1] is 91%; in the assay with Plasmodium falciparum [2], 26%; with HepG2, 7%.
For `Nc1ncc(-c2ccc3[nH]ccc3c2)c2ccc(-c3ccncc3)cc12`, the Inhibition in the assay with Plasmodium falciparum [1] is listed as 100%; with Plasmodium falciparum [2] it was 100%; in the assay on HepG2 it was 42%.
With `O=C(c1ccc(-c2ccc(-c3nc4ccccc4[nH]3)s2)cc1)N1CCCCC1CN1CCC(O)C1` (configuration not stated), the Inhibition was determined as 84% in the assay on Plasmodium falciparum [1], 55% in the assay on Plasmodium falciparum [2] and 18% in the assay on HepG2.
For the molecule `COc1ccc(CNC(=O)NC2CCN(c3ccnc(Nc4ccc(F)cc4)n3)CC2)cc1`, the figures for the Inhibition in the assay with Plasmodium falciparum [1], in the assay with Plasmodium falciparum [2] and in the assay with HepG2 were 87%, 4% and 16%, respectively.
Regarding `Br.CC1(C)NC(N)=NC(=N)N1OCCCOc1ccc(N)cc1`, the Inhibition with Plasmodium falciparum [1] is recorded as 96%; in the assay on Plasmodium falciparum [2], 95%; in the assay with HepG2 it was 66%.
The matching figures for `NC(=O)c1cccc(CNC(=O)NC[C@H]2CN(Cc3ccc(Cl)c(Cl)c3)CCO2)c1`: 98%, 65% and 0%.
Take `O=C(NC1CCN(Cc2ccccc2)CC1)c1ccc(CNC2CCN(Cc3ccccc3)CC2)cc1.O=C(O)C(F)(F)F`: the Inhibition was 99% with Plasmodium falciparum [1], 58% with Plasmodium falciparum [2] and 14% with HepG2.
On to `CCOc1ccc(Nc2ccc3nonc3c2S(=O)(=O)Nc2ccc(OCC)cc2)cc1`, for which the figures for the Inhibition in the assay with Plasmodium falciparum [1], in the assay on Plasmodium falciparum [2] and in the assay on HepG2 were 100%, 93% and 6%, respectively.
In the case of `Cc1cc(N(C)CCCN(C)C)nc(Nc2ccc(Br)cc2)n1`, the Inhibition in the assay with Plasmodium falciparum [1] stood at 100%; with Plasmodium falciparum [2], 84%; in the assay with HepG2 it was 4%.
The matching figures for `Cc1cccc2nc(-c3ccc(-c4ccc(CNCCNC(=O)c5ccnn5C)cc4)s3)[nH]c12.O=C(O)C(F)(F)F`: 100%, 97% and 20%.
On to `CCCCCCn1c(Sc2ccc(C#N)c([N+](=O)[O-])c2)nnc1-c1ccc(OC)cc1`, for which the Inhibition is on record as 95% in the assay with Plasmodium falciparum [1], 51% with Plasmodium falciparum [2] and 19% in the assay on HepG2.
For `Cc1cc(C2CCN(CCCCNC(=O)c3ccc(NC(=O)c4ccc(Cl)cc4)cc3)CC2)c(C)cc1OCc1cccnc1`, in that order: 100%, 90% and 39%.
With `Cc1cc(-c2ccc(NC(=O)c3coc4ccc(N5CC(C)N(C)C(C)C5)cc34)cc2C)cc(C)n1.Cl` (configuration not stated), the Inhibition in the assay with Plasmodium falciparum [1] was 94%; with Plasmodium falciparum [2], 62%; in the assay with HepG2, 13%.
For `CC1CCC(C[C@@H](C(=O)N[C@@H](CCC(=O)N2CCCCC2)C(=O)Nc2nccs2)[C@H](C(C)C)N(O)C=O)CC1` (some centres not stated), the Inhibition is reported as 87% with Plasmodium falciparum [1], 70% in the assay on Plasmodium falciparum [2] and 38% in the assay on HepG2.
`Cc1ccc(C(=O)Nc2ccc(F)c(F)c2F)cc1S(=O)(=O)N1CCCCC1`: the Inhibition with Plasmodium falciparum [1] is given as 92%; with Plasmodium falciparum [2], 69%; in the assay on HepG2 it was 3%.
In the case of `CCC(C)C#Cc1c(C)nc(N)nc1N` (configuration not stated), the results for the Inhibition in the assay with Plasmodium falciparum [1], in the assay on Plasmodium falciparum [2] and in the assay on HepG2 were 96%, 0% and 53%, respectively.
Take `COc1ccc(CN2CCC(CNCCc3ccccc3Oc3ccccc3)CC2)cc1.O=C(O)C(F)(F)F`: the Inhibition with Plasmodium falciparum [1] turned out to be 85%; in the assay with Plasmodium falciparum [2], 56%; in the assay with HepG2 it was 99%.
In the case of `N=C(Nc1ccccc1)Nc1cccc(Cc2ccc([N+](=O)[O-])cc2)n1`, the Inhibition in the assay with Plasmodium falciparum [1] came out at 96%; in the assay on Plasmodium falciparum [2], 19%; in the assay with HepG2, 28%.
For `COc1ccc(C(C)Nc2nc(N)c3cc(OC)c(OC)cc3n2)cc1.Cl` (configuration not stated), in that order: 100%, 28% and 23%.
Regarding `CS(=O)(=O)CCNCc1cccc(-c2cc3c(Nc4ccc(OCc5ccccc5)cc4)ncnc3cn2)c1.Cl`, the Inhibition in the assay with Plasmodium falciparum [1] was determined as 100%; in the assay on Plasmodium falciparum [2], 26%; in the assay on HepG2, 3%.
Turning to `CN1CCN(Cc2cc3cc(NC(=O)/C=C/c4ccc(Cl)cc4)ccc3s2)CC1.Cl`, the results for the Inhibition in the assay with Plasmodium falciparum [1], with Plasmodium falciparum [2] and with HepG2 were 100%, 20% and 51%, respectively.
Turning to `Cc1noc(C)c1-c1cccc(CNCc2cccc(-c3cccc(-c4nc5ccccc5[nH]4)c3)c2)c1.O=C(O)C(F)(F)F`, the Inhibition was 100% in the assay with Plasmodium falciparum [1], 54% in the assay on Plasmodium falciparum [2] and 22% in the assay on HepG2.
Consider `COc1cc(Cc2cnc(NCCN3CCNCC3)nc2N)ccc1OCc1ccc(C(F)(F)F)cc1`, for which the results for the Inhibition in the assay with Plasmodium falciparum [1], in the assay on Plasmodium falciparum [2] and in the assay with HepG2 were 98%, 4% and 12%, respectively.
The matching figures for `N[C@@H](Cc1cc(I)c(Oc2ccc(O)c(C(=O)O)c2)c(I)c1)C(=O)O`: 97%, 21% and 57%.
The matching figures for `CS(=O)(=O)c1ccc(-c2cncc(Cl)n2)cc1`: 100%, 95% and 8%.
For the molecule `COc1ccc2c(c1)Sc1ccccc1C(N1CCN(CCO)CC1)C2.Cl` (configuration not stated), the Inhibition came out at 95% in the assay with Plasmodium falciparum [1], 4% in the assay with Plasmodium falciparum [2] and 11% with HepG2.
Regarding `O=C(Nc1cccc(C(F)(F)F)c1)Nc1ccc(Cl)c(Cl)c1`, the Inhibition in the assay with Plasmodium falciparum [1] is reported as 100%; in the assay on Plasmodium falciparum [2], 100%; in the assay with HepG2 it was 5%.
With `Cl.Oc1ccc(Nc2nc(NCC3CCCO3)c3ccccc3n2)cc1` (configuration not stated), the Inhibition with Plasmodium falciparum [1] worked out at 100%; in the assay on Plasmodium falciparum [2], 57%; with HepG2 it was 7%.
For `CCOc1ccc(-c2nonc2NC(=O)c2cccs2)cc1OCC`, the Inhibition is on record as 100% in the assay with Plasmodium falciparum [1], 100% with Plasmodium falciparum [2] and 6% in the assay on HepG2.

These data come from ChEMBL document CHEMBL1157539, “Thousands of chemical starting points for antimalarial lead identification” (Nature, 2010).
